# FBPA coupling cs: qHTS Assay for Inhibitors of Fructose-1,6-bisphosphate Aldolase from Giardia Lamblia: Coupling assay counterscreen; activity change, negative = inhibition, % at 58.2 µM, hits read low; coupling enzyme system counterscreen, AmpLite Red fluorescence; actives 0.67% (n = 290,000); in the data active means activity change below about -30%
#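 First, compound is pin-transferred into glyceraldehyde-3-phosphate coupling-enzyme reagent at 57.5 uM final and held 10 min at RT. Next, substrate, coupling system and AmpLite Red are added. After 20 min RT, fluorescence (525/598 nm) is read.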
# Tau FP inhib: qHTS for Inhibitors of Tau Fibril Formation, Fluorescence Polarization; K18 P301L tau heparin fibrillization, Alexa594 FP, 6 h; actives 0.39% (n = 280,000); AID 1468, 2008; Potency, µM (series often up to 57.7 µM), for inactives: top-dose activity, negative = inhibition, actives largely listed as inhibitors; further: potency means the concentration at half of the fitted maximal effect; nearly all actives have a fitted effect of over 55% in size
#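 Steps: dispense K18 P301L tau (15 uM plus 0.24 uM Alexa 594 tracer, final) in pH 7 sodium acetate; add compound; add heparin (20 uM final); incubate 6 hr, 37 C; add ThT (30 uM final); after 1 hr ambient, read FP.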
# KDM4E inh: qHTS Assay for Inhibitors of Human Jumonji Domain Containing 2E (JMJD2E); Lysine-specific demethylase 4E (Homo sapiens), B2RXH2; JMJD2E catalytic domain, FDH-coupled NADH fluorescence (FDH is formaldehyde dehydrogenase); Potency, µM (series often up to 57.1 µM), without a hit: at the top dose activity change, negative = inhibition, actives largely listed as inhibitors; actives 1.6% (n = 230,000); AID 2147, 2009; active means well fitted inhibition curve with a large enough effect, not every such curve was filed as active; inconclusive means small, poorly fitted or top-dose-only effect, or another doubt; inactive means no such curve, though single readings can be large or run the other way;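 further: potency means the concentration at half of the fitted maximal effect; 0% = wells with enzyme and -100% = buffer wells without enzyme; nearly all actives have a fitted effect of over 50% in size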
# Target sequence (B2RXH2 1-337 limits assumed): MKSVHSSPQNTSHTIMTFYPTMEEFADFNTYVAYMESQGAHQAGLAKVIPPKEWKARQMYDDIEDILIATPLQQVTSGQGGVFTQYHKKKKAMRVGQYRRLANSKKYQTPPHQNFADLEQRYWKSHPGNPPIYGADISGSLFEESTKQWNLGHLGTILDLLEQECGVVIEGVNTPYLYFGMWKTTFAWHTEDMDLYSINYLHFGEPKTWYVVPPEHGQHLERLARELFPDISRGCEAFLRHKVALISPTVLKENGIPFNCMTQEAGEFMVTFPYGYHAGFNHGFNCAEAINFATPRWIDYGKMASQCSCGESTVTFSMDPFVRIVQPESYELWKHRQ
# Sfp PPTase inh: qHTS Assay for Inhibitors of Bacillus subtilis Sfp phosphopantetheinyl transferase (PPTase); Biochemical Sfp PPTase activity, qHTS; Potency, µM, for inactives: largest response in the series, negative = inhibition, hits mostly inhibitors; actives 3.5% (n = 310,000); AID 1490, 2009;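 further: the enzyme is Sfp with the accession as filed and its product quenches rhodamine fluorescence; potency means the concentration at half of the fitted maximal effect; 0% = enzyme reaction without inhibitor and -100% = no enzyme wells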
#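 Sfp 15 nM + cpd, 15 min RT; start w/ rhodamine-CoA 5 uM, BHQ-2-YbbR 12.5 uM (final); 50 mM Hepes pH 7.6, 10 mM MgCl2, 0.01% NP-40, 0.01% BSA; read 525/598 nm at 0 and 30 min.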
# Tau fluor cs: Counterscreen qHTS for Inhibitors of Tau Fibril Formation, Fluorescence Polarization. tau K18 P301L Alexa594 fluorescence, heparin fibrillization. Potency, µM (doses to about 57.7 µM), for the others: at the highest dose activity change, negative = decrease. AID 1463, 2008. actives 0.93% (n = 280,000); further: potency means the concentration at half of the fitted maximal effect; nearly all actives have a fitted effect of over 55% in size
#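 Human tau K18 P301L (15 uM unlabeled, 0.24 uM Alexa 594-labeled) in 100 mM sodium acetate pH 7 with 20 uM heparin, 6 hr at 37 C. ThT 30 uM added, 1 hr ambient; Alexa 594 FP and total fluorescence read at 555/632 nm.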
# Tau ThT inhib: qHTS for Inhibitors of Tau Fibril Formation, Thioflavin T Binding | AID 1460, 2008 | recombinant tau K18 P301L (four-repeat tau fragment), heparin-induced fibrillization, ThT fluorescence | actives 2.1% (n = 270,000) | Potency, µM (highest dose often 57.4 µM), for the others: at the highest dose activity, negative = inhibition, hits mostly inhibitors | Microtubule-associated protein tau (Homo sapiens), P10636; further: potency means the concentration at half of the fitted maximal effect; nearly all actives have a fitted effect of over 55% in size
#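 In this qHTS, human K18 P301L tau is incubated with compound and heparin for 6 hr at 37 C, and Thioflavin T fluorescence then reports fibril load.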
# The depositor's hits bear a star; ? = inconclusive; · = not tested or not shown; [ ] = dose if it differs, or a comment. This is a sample that favours compounds with a hit; in the whole collection about 5.3% have one here. Unless noted, the call rests on the fitted dose curve; in most records, active means well fitted curve in the direction sought with a large enough effect; inconclusive means small, poorly fitted or top-dose-only effect, or another doubt; inactive means no such curve, though single readings can be large; an effect the other way counts as inactive or inconclusive. Unless noted, on the % scale 0 is the no-effect control and ±100 the full control effect.
SMILES,FBPA coupling cs,Tau FP inhib,KDM4E inh,Sfp PPTase inh,Tau fluor cs,Tau ThT inhib
Cc1ccnc(Nc2nc3ccccc3o2)n1,2.0,-4.3%,3.0%,70.8µM*,1.1%,-7.2%
C[C@H]1CC[C@@H]2N(C1)C[C@H]1[C@@H]3C[C@H]4[C@@H](C/C(=N\O)[C@H]5C[C@@H](O)CC[C@@]54C)[C@@H]3CC[C@H]1[C@]2(C)O,1.5,1.8%,?,-0.9%,-7.2%,-1.3%
COC1=C(Nc2ccccc2OC)C(=O)c2ccccc2C1=O,-27.1,?,?,-18.4%,?,?
CCN1CCN(C(c2cccc(OC)c2)c2c(O)cc(C)n(Cc3ccco3)c2=O)CC1 (centres undefined),·,?,·,·,-0.1%,?
Cc1ccc(-n2c(SCCC(C)C)nc3sc4c(c3c2=O)CC(C)(C)OC4)cc1,·,-4.3%,·,·,-11.2%,-16.3%
NS(=O)(=O)c1ccc(Nc2ccc([N+](=O)[O-])c3nonc23)cc1,-32.8*,-11.4%,-11.0%,79.4µM*,-21.8%,15.8µM*
COCCCN(C(=S)Nc1c(C)cc(C)cc1C)C(C)c1ccccn1 (centres undefined),0.8,-14.8%,5.0%,22.4µM*,-5.7%,-7.5%
NS(=O)(=O)c1ccc(NC(=O)COC(=O)c2cn(-c3ccccc3)nc2-c2ccc(F)cc2)cc1,0.2,12.6µM*,-14.4%,-12.7%,?,-0.2%
COc1cccc(NC(=O)c2sc3nc(C)c(C(=O)Nc4ccc(C)cc4C)c(-c4ccc(C)o4)c3c2N)c1,·,-0.7%,·,·,?,?
CCCCn1c(SCC(=O)NCc2ccco2)nc2c(sc3ccccc32)c1=O,-0.6,?,7.08µM*,?,-19.5%,?

# High-throughput results deposited in PubChem BioAssay by National Center for Advancing Translational Sciences (NCATS).
